Here are results for nine compounds from PubChem BioAssay (NCI).

Among the test systems are SR leukemia; RPMI-8226 leukemia; OVCAR-8 ovarian; OVCAR-5 ovarian; OVCAR-4 ovarian; SK-OV-3 ovarian; IGROV1 ovarian; OVCAR-3 ovarian; HS 578T breast; NCI/ADR-RES ovarian; MDA-MB-435 melanoma; SW-620 colon; MCF7 breast; HCT-116 colon; HCC-2998 colon; KM12 colon; T-47D breast; BT-549 breast.
Holding throughout (experiment): NCI-60 one-dose screen, 48 h (100 = growth as untreated, 0 = no growth, -100 = all killed)
Details in all cases: 10 µM unless noted

The structures appear in SMILES notation. Compounds without any hit were thinned out: in the full panel of roughly 83,000, 20% have a hit.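 A percent growth of 40 corresponds to 60% growth inhibition; 0 means no net growth; -100 means all cells died. Active threshold: below 10.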 Unmarked numbers belong to inactive results. Active and inactive are the calls of the source.

For the compound `COc1ccc(OC)c(Nc2nc3nonc3nc2Nc2cc(OC)ccc2OC)c1`, the growth in the assay on SR leukemia is 79.2%; with RPMI-8226 leukemia, 36.1%; in the assay on OVCAR-8 ovarian, 47.8%; with OVCAR-5 ovarian, 92.3%; in the assay on OVCAR-4 ovarian, -27.6% (active); in the assay on SK-OV-3 ovarian, 46.1%. The growth with IGROV1 ovarian is 95.3%; in the assay on OVCAR-3 ovarian, 26%; in the assay on HS 578T breast, 44.6%; in the assay on NCI/ADR-RES ovarian, 44.8%; in the assay with MDA-MB-435 melanoma, 43.1%; with SW-620 colon, 57.3%. For the same compound, the growth is 65.7% in the assay with MCF7 breast, 17.6% with HCT-116 colon, 56.7% in the assay on HCC-2998 colon and 67.4% with KM12 colon.

For `CCCCCCNCc1cc(C(C)(C)C)cc(CNCCCCCC)c1O`, the growth in the assay on SR leukemia is -52% (active); in the assay on RPMI-8226 leukemia, -29.8% (active); with OVCAR-8 ovarian, -80.2% (active); in the assay on OVCAR-5 ovarian it was -69.9% (active); with OVCAR-4 ovarian, -94.8% (active); in the assay on SK-OV-3 ovarian, -90.5% (active). Besides, the growth is -77.5% (active) in the assay on IGROV1 ovarian; -86.6% (active) in the assay with OVCAR-3 ovarian; -22.1% (active) in the assay with HS 578T breast; -87.6% (active) in the assay with NCI/ADR-RES ovarian; -41.6% (active) in the assay with T-47D breast; -81% (active) in the assay on BT-549 breast. Moreover, the growth in the assay on MDA-MB-435 melanoma is -82.8% (active); with SW-620 colon it was -69.6% (active); with HCT-116 colon, -90.8% (active); with HCC-2998 colon it was -85.2% (active); in the assay on KM12 colon it was -83% (active).

As to `Cc1cc(C(c2ccccc2)c2ccccc2)ccc1NS(=O)(=O)c1ccccc1`, the growth with SR leukemia is 74.7%; in the assay on RPMI-8226 leukemia, 71%; in the assay with OVCAR-8 ovarian, 101%; in the assay on OVCAR-5 ovarian, 114%; in the assay with OVCAR-4 ovarian, 98.5%; in the assay with SK-OV-3 ovarian, 109%. Moreover, the growth is 123% in the assay with IGROV1 ovarian; 108% in the assay on OVCAR-3 ovarian; 89.8% with HS 578T breast; 82.8% in the assay with NCI/ADR-RES ovarian; 85.6% in the assay on T-47D breast; 114% in the assay with MDA-MB-435 melanoma. In addition, the growth with SW-620 colon was 101%; with MCF7 breast, 88.3%; in the assay with HCT-116 colon, 82.1%; in the assay with HCC-2998 colon, 104%; in the assay on KM12 colon it was 97.7%.

In the case of `N#Cc1c(Oc2ccc([N+](=O)[O-])cc2)nc2sc3cc(Cl)ccc3n2c1=N`, the growth with SR leukemia is 92.2%; in the assay on RPMI-8226 leukemia, 83.6%; with OVCAR-8 ovarian, 63.4%; with OVCAR-5 ovarian, 120%; in the assay on OVCAR-4 ovarian, 53.1%; with SK-OV-3 ovarian, 67.1%. The growth in the assay with IGROV1 ovarian is 77.7%; with OVCAR-3 ovarian it was 107%; in the assay on HS 578T breast, 41.8%; with NCI/ADR-RES ovarian, 86%; in the assay with T-47D breast, 60.2%; in the assay on MDA-MB-435 melanoma, 111%. Besides, the growth was 61.8% with MCF7 breast, 105% in the assay on HCT-116 colon, 117% in the assay on HCC-2998 colon and 47.7% in the assay with KM12 colon.

With `COc1ccc(-c2nc3sc4c(c3c(=O)[nH]2)CCCC4)c2ccccc12`, the growth with SR leukemia is 7.04% (active); with RPMI-8226 leukemia, 11.5%; in the assay with OVCAR-8 ovarian, 12.8%; in the assay on OVCAR-5 ovarian, -17.7% (active); with OVCAR-4 ovarian it was -7.19% (active); in the assay with SK-OV-3 ovarian, 33.7%. Moreover, the growth in the assay on IGROV1 ovarian is 37.5%; in the assay with OVCAR-3 ovarian, -64.5% (active); with HS 578T breast, -0.402% (active); in the assay with NCI/ADR-RES ovarian it was 5.34% (active); with MDA-MB-435 melanoma, -70.3% (active); in the assay on SW-620 colon it was 18.9%. The growth in the assay on MCF7 breast is 9.63% (active); in the assay on HCT-116 colon, 10.7%; in the assay with HCC-2998 colon it was 12.3%; in the assay with KM12 colon it was 7.22% (active).

`C=C(C)C1CCC(=C)C2CCC3(C)OC12/C=C(/COC(C)=O)CCC3O` (stereo not given): the growth with SR leukemia is 74.6%; in the assay with RPMI-8226 leukemia, 235%; in the assay with OVCAR-8 ovarian it was 103%; in the assay with OVCAR-5 ovarian, 105%; with OVCAR-4 ovarian it was 127%; in the assay on SK-OV-3 ovarian, 119%. The growth in the assay on IGROV1 ovarian is 151%; in the assay on OVCAR-3 ovarian, 124%; with HS 578T breast it was 177%; in the assay with NCI/ADR-RES ovarian, 105%; in the assay with T-47D breast, 112%; in the assay on BT-549 breast, 78.6%. Further, the growth was 98.7% in the assay with MDA-MB-435 melanoma; 96.8% in the assay on MCF7 breast; 103% with HCT-116 colon; 106% in the assay on HCC-2998 colon; 117% in the assay on KM12 colon.

For the compound `N#Cc1c(N)n2c(nc1=Nc1ccc([N+](=O)[O-])cc1)sc1cc(Cl)ccc12`, the growth in the assay with SR leukemia is 34.7%; in the assay with RPMI-8226 leukemia, 49.7%; in the assay on OVCAR-8 ovarian, 94.5%; with OVCAR-5 ovarian, 101%; in the assay with OVCAR-4 ovarian, 86.1%; in the assay with SK-OV-3 ovarian it was 76.4%. Also, the growth in the assay on IGROV1 ovarian was 82.3%; in the assay on OVCAR-3 ovarian, 108%; with HS 578T breast, 79%; in the assay with NCI/ADR-RES ovarian it was 95.2%; in the assay on T-47D breast, 78.2%; in the assay on BT-549 breast it was 116%. In addition, the growth with MDA-MB-435 melanoma is 97.9%; in the assay with MCF7 breast it was 77.6%; in the assay with HCT-116 colon it was 94.3%; in the assay on HCC-2998 colon, 144%; in the assay on KM12 colon it was 97.2%.

On to `O=C(Nc1ccc(N2CCCCC2)c(Cl)c1)c1ccc(Br)o1`, for which the growth with SR leukemia is 40.8%; in the assay on RPMI-8226 leukemia, 55.7%; in the assay with OVCAR-8 ovarian, 59%; in the assay on OVCAR-5 ovarian, 114%; in the assay with OVCAR-4 ovarian it was 73%; in the assay with SK-OV-3 ovarian, 107%. Further, the growth in the assay with IGROV1 ovarian was 75.1%; with OVCAR-3 ovarian it was 43.6%; in the assay with HS 578T breast, 72.8%; with NCI/ADR-RES ovarian, 68%; with T-47D breast, 63%; with BT-549 breast, 81.2%. For the same compound, the growth in the assay on MDA-MB-435 melanoma was -95.4% (active); with MCF7 breast it was 49.9%; in the assay on HCT-116 colon, 84.3%; in the assay on HCC-2998 colon it was 111%; with KM12 colon, 70.1%.

With `COc1cc(C(=O)Nc2cc(O)c(CC=C(C)C)c(O)c2)cc2c1O[C@]1(C)CC[C@@H](O)C(C)(C)[C@H]1C2`, the growth in the assay on SR leukemia is 14.2%; in the assay with RPMI-8226 leukemia it was -24.3% (active); in the assay with OVCAR-8 ovarian, 31.3%; with OVCAR-5 ovarian, 53%; with OVCAR-4 ovarian, 58.6%; in the assay on SK-OV-3 ovarian, 16.5%. In addition, the growth with IGROV1 ovarian is 61.1%; with OVCAR-3 ovarian it was 27.7%; in the assay with HS 578T breast, 10.3%; with NCI/ADR-RES ovarian it was 81.3%; in the assay with T-47D breast it was 3.79% (active); with BT-549 breast, 29.6%. Besides, the growth in the assay with MDA-MB-435 melanoma is 24.9%; in the assay with MCF7 breast, 6.62% (active); with HCT-116 colon, 13.2%; in the assay with HCC-2998 colon it was 7.4% (active); with KM12 colon it was 18.2%.
